Records with an inconclusive call do not appear. Active and inactive are the calls of the source. Calls follow the shape of the dose curve; as a rule, active = well fitted cell-killing curve with a large enough effect; inconclusive = small, poorly fitted or top-dose-only effect, or effect the other way; inactive = flat fitted curve, though single readings scatter.
Columns and labels:
Assay in all cases: Primary qHTS to identify gynecologic anti-cancer compounds using libraries of approved drugs and bioactive compounds (AID 1345084); also: nearly all actives have a fitted effect of over 55% in size
C33A = details: Gynecologic cancer cell panel viability, ATPlite luminescence, 48 h; series mostly up to 57.5 µM
How it was run: (§1)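 Luminescence from the ATPlite ATP-monitoring reagent indicates viable cell number; lower signal means cytotoxicity. Cells received compound 16 h after seeding and were exposed for 48 h across five concentrations.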

CAOV3 = details: Gynecologic cancer cell panel viability, ATPlite luminescence, 48 h; series mostly up to 57.5 µM
How it was run: as §1

CASKI = details: Gynecologic cancer cell panel viability, ATPlite luminescence, 48 h; series mostly up to 57.5 µM
How it was run: as §1

Es-2 = details: Gynecologic cancer cell panel viability, ATPlite luminescence, 48 h; series mostly up to 57.5 µM
How it was run: as §1

HeLa = details: Gynecologic cancer cell panel viability, ATPlite luminescence, 48 h; series mostly up to 57.5 µM
How it was run: as §1

Hek293T = details: Gynecologic cancer cell panel viability, ATPlite luminescence, 48 h, control line for the selectivity index; series mostly up to 57.5 µM
How it was run: as §1

JEG-3 = details: Gynecologic cancer cell panel viability, ATPlite luminescence, 48 h; series mostly up to 57.5 µM
How it was run: as §1

OV90 = details: Gynecologic cancer cell panel viability, ATPlite luminescence, 48 h; series mostly up to 57.5 µM
How it was run: as §1

PA-1 = details: Gynecologic cancer cell panel viability, ATPlite luminescence, 48 h; series mostly up to 57.5 µM
How it was run: as §1

SKOV3 = details: Gynecologic cancer cell panel viability, ATPlite luminescence, 48 h; series mostly up to 57.5 µM
How it was run: as §1

Tov-21-G = details: Gynecologic cancer cell panel viability, ATPlite luminescence, 48 h; series mostly up to 57.5 µM
How it was run: as §1

Tov112D = details: Gynecologic cancer cell panel viability, ATPlite luminescence, 48 h; series mostly up to 57.5 µM
How it was run: as §1

Measured: Potency

O=C(O)c1ccc(S(=O)(=O)N(Cc2ccc(OC(F)(F)F)cc2)c2ncc(C(F)(F)F)cc2Cl)cc1
inactive: all assays above

CCC(C)/C=C(C)/C=C/C1=CC2=CC(=O)C3(C)OC(C)(O)C(C(=O)OC)C3C2=CO1 (stereo not drawn)
inactive: all assays above

Cc1ccc(C)c(NS(=O)(=O)c2cc(C(=O)Nc3ccccc3-c3ccccc3)ccc2C)c1
inactive: all assays above

CCC/C=C\C=C/CCc1cc(O)c([C@@H]2O[C@H](CO)[C@@H](O)[C@H](O)[C@H]2O)c(O)c1C(=O)OC
inactive: all assays above

CC(C)(Cc1ccccc1)NCC(O)c1ccc(O)c(NS(C)(=O)=O)c1 (stereo not drawn)
inactive: all assays above

C[C@@H]1C[C@H]2O[C@@]3(O[C@@H]2C(C)(C)O)C(O)[C@@]2(C)C4CCC5C(C)(C)[C@@H](O[C@H]6OC[C@H](O)[C@@H](O)[C@@H]6O)CC[C@@]56C[C@@]46CC[C@]2(C)C13 (stereo partly drawn)
inactive: all assays above

O=C(NCC1(c2nc(-c3ccccc3)cs2)CCOCC1)c1cccc(-c2noc(C(F)(F)F)n2)c1
inactive: all assays above

O=C([C@@H]1CCCN(c2ccc3[nH]c(C4(n5cc(Cl)cn5)CC4)nc3n2)C1)N1CCCC1
inactive: all assays above

CC(C)C(C)C(O)C1CC23CC(=O)C4(O)C(=C2CCC3C1C)C=CC1(O)CC(O)CCC14C (stereo not drawn)
inactive: all assays above

COC(=O)c1ccnc(-c2cc(C(=O)Nc3ccc(C4(N)CC4)cc3)ccn2)c1
inactive: all assays above

COc1ccccc1N1CCN(CC[C@@](C)(C(=O)C2CCCCC2)c2ccccc2)CC1
inactive: all assays above

C/C=C(/C=C(C)/C=C/C=C/C=C(\C)C(=O)C12OC1C(O)(CCO)NC2=O)C(=O)OC (stereo not drawn)
inactive: all assays above

O=S(=O)(NCc1ccccn1)c1ccc(Br)c2ccccc12
inactive: all assays above

CC1(C)CCCC2(C)C1C(OC(=O)/C=C/C=C/C=O)C=C1COC(=O)C12O (stereo not drawn)
inactive: all assays above

C=C1CC[C@@H]2[C@](C)(CO)[C@H](O)CC[C@@]2(C)[C@@H]1/C=C/C1=CCOC1=O
inactive: all assays above

COc1cccc(CN(C(=O)CC(C)(C)C)[C@H]2C[C@H](C(=O)N3CCNCC3)N(Cc3ccc4c(c3)OCO4)C2)c1
inactive: all assays above

C[C@@H](NC(=O)c1ccc(C#Cc2cccc(F)c2)cn1)C(C)(C)O
inactive: all assays above

O=C(Nc1cnc(Cl)nc1)c1ccc(F)c(F)c1
inactive: all assays above

CC1(C)Oc2ncnc(N)c2N=C1c1ccc(C23CCC(CC(=O)O)(CC2)CC3)cc1
inactive: all assays above

Source: PubChem BioAssay (NCATS)
